Bioassay records from PubChem BioAssay.
An excerpt weighted towards active compounds, which were near 18% of everything screened.
RORg inh – blocks mouse ROR gamma transcriptional activity | AID 2551 | actives 5.4% (n = 310,000) | Potency, µM (highest dose often 53.6 µM), without a hit: top-dose activity change, negative = inhibition, actives largely listed as inhibitors | Drosophila S2 Gal4-RORgamma UAS-luciferase reporter, 20 h | P51450; also: potency is read from the fitted curve at half-maximal effect; nearly all actives have a fitted effect of over 60% in size
Target sequence (P51450 whole entry, looked up, the tested form may be a part): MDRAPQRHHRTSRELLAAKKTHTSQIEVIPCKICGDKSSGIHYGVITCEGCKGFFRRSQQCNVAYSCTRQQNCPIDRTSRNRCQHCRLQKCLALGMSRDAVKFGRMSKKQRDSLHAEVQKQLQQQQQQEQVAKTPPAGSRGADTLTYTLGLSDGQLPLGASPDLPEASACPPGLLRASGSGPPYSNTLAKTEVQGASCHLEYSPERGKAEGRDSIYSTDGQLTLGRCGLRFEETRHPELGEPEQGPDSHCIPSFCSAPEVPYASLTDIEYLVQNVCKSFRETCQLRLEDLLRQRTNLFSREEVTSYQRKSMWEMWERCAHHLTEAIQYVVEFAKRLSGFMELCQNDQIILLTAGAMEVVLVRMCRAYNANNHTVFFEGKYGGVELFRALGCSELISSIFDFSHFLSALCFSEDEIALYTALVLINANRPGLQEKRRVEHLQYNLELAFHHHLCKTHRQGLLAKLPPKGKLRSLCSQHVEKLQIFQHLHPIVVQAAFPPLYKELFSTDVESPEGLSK
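ROR gamma transcriptional activity was tracked as Gal4-UAS luciferase output in stably transfected Drosophila Schneider cells, with compound added 1 hr before 700 uM copper sulfate induction and a 20 hr ambient-temperature incubation.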
LDHA inh – inhibitors of human lactate dehydrogenase A | P00338 | purified LDHA, NADH/diaphorase-resazurin fluorescence; active compounds read low | activity change, % (values are at about 110 or 230 µM) | actives 0.15% (n = 480,000); in the data active = activity change below about -30%; inconclusive = mostly about -25% to -30%;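 also: plate controls were DMSO wells for no effect and wells without enzyme for full effect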
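Enzyme activity of human lactate dehydrogenase 5 (2 nM; 0.06 mM NADH, 0.2 mM pyruvate, 5 min, RT) is measured via a resazurin/diaphorase fluorescence readout of residual NADH.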
IL1B secr inh – blocks inflammasome-driven IL-1 beta release; activity change, % at 57.5 µM; actives 4.7% (n = 360,000); THP-1 LPS/ATP IL-1B secretion, AlphaLISA, 16 h; active compounds read low; in the data active = activity change below about -50%; inconclusive = mostly about -30% to -49%
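THP-1 cells pretreated 1 hr with compounds (up to 57.5 uM final), then stimulated with LPS (250 ng/mL final) plus ATP (1.25 mM final); secreted IL-1B measured by AlphaLISA after 16 hr, decreased signal indicating inhibition.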
TDP1 cell noCPT – qHTS for Inhibitors of human tyrosyl-DNA phosphodiesterase 1 (TDP1): qHTS in cells in absence of CPT. actives 15% (n = 420,000). AID 686978, 2013. Potency, µM (doses to about 46.2 µM), inactives show at the highest dose activity change, negative = growth inhibition, actives largely listed as inhibitors. DT40 Tdp1-/- hTDP1 cells, no CPT, ATP luminescence, 48 h; also: potency is read from the fitted curve at half-maximal effect; nearly all actives have a fitted effect of over 55% in size
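Camptothecin absent (DMSO only). Human TDP1-complemented DT40 knockout cells, 400 cells/well, 37 °C for minimum 48 hr; ATP measured via CellTiter-Glo, 30 min dark incubation, luminescence.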
TDP1 cell CPT – growth inhibition of DT40 Tdp1-/-;hTDP1 cells with camptothecin (screen for TDP1 inhibitors); chicken DT40 Tdp1-/-;hTDP1 cells + 20 nM CPT, ATP luminescence, 48 h; Potency, µM (titrated, usually from 46.2 µM), without a hit: at the highest dose activity change, negative = growth inhibition, usual class: inhibitors; actives 12% (n = 420,000); also: potency is read from the fitted curve at half-maximal effect; nearly all actives have a fitted effect of over 55% in size
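Chicken DT40 Tdp1-/- cells stably complemented with human TDP1 were seeded at 400 cells/well in medium containing 20 nM camptothecin, exposed to pin-transferred compounds, and grown at 37 °C for at least 48 hr. Viability was read as ATP luminescence.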
VP16 counter – inhibits Gal4-VP16 luciferase reporter, ROR gamma counter-screen; Drosophila S2 Gal4-VP16 UAS-luciferase, luminescence, 20 h; Potency, µM (series often up to 53.6 µM), inactives show top-dose activity, negative = inhibition, hits mostly inhibitors; actives 3.5% (n = 310,000); AID 2546;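 also: Gal4-VP16 expression switched on by copper sulfate through the metallothionein promoter; potency is read from the fitted curve at half-maximal effect; nearly all actives have a fitted effect of over 50% in size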
Active calls of the source: *; i = inactive; u = inconclusive; x = not tested or not shown; [ ] = dose if it differs, or a comment. Unless noted, calls follow the shape of the dose curve; as a rule, active = well fitted curve in the direction sought with a large enough effect; inconclusive = small, poorly fitted or top-dose-only effect, or another doubt; inactive = no such curve, though single readings can be large; an effect the other way counts as inactive or inconclusive. Unless noted, % is scaled to controls: 0 for no effect and ±100 for the full control effect.

SMILES	RORg inh	LDHA inh	IL1B secr inh	TDP1 cell noCPT	TDP1 cell CPT	VP16 counter
CCCOC(=O)C(C#N)c1nc2ccccc2nc1Cl (stereo not drawn)	x	-6	x	x	x	x
COc1cccc(N(C(=O)c2nc3nccc(C)n3n2)c2nc3ccccc3s2)c1	u	-7	-92*	u	u	-13%
Oc1ccc(C2CC3CC2C2C=CCC32)cc1 (stereo not drawn)	x	-1	x	x	x	x
CCOC(=O)CSc1nc(-c2ccccn2)ncc1OC	u	6	33	4.6µM*	8.2µM*	-6%
Cc1ccccc1C(C)NC(=O)CSc1nc2cc([N+](=O)[O-])ccc2o1 (stereo not drawn)	x	-5	x	x	x	x
COc1ccc(OC)c(/C=N/O)c1	x	7	x	x	x	x
CCOc1ccc2c(-c3cc4cccc(OCC)c4oc3=O)cc(=O)oc2c1	x	13	x	x	x	x
COc1ccc(NC(=O)NNC(=O)COc2ccc(Cl)cc2C)cc1OC	-1%	-5	i	-15%	-8%	-10%
Cn1c(=O)c2c(nc(SCC(N)=O)n2Cc2ccccc2)n(C)c1=O	x	-1	x	x	x	x
Fc1cccc(Cc2c(C3CCCCC3)nc3c4ccccc4ccn23)c1	x	2	0	13µM*	23µM*	x
CN(c1ccccc1)S(=O)(=O)c1cccc(NC(=O)CSc2nncs2)c1	37%	-1	1	8.2µM*	7.3µM*	22µM*
CCc1nnc(NC(=O)C23CC4CC(CC(C4)C2)C3)s1	u	-6	30	-1%	-11%	7%
Cn1c(=O)c(Cc2ccccc2)c(O)c2ccccc21	3%	-8	-9	-15%	u	4%
CC1=NOC(=O)/C1=C\c1ccc(-c2ccc(Cl)cc2Cl)o1	2%	-4	-62*	12µM*	13µM*	u
CCC(C)C(=O)Nc1nccs1 (stereo not drawn)	5.6µM*	-10	15	13%	-4%	18µM*
Cc1ccc(/C=N/NC(=O)c2ccoc2C)o1	-12%	-8	6	-15%	-8%	23%
CCCCN1C(SCC(=O)OCC)=NS(=O)(=O)c2ccccc21	x	-3	x	x	x	x
CCN1CCOC(=O)C1CC(=O)Nc1ccc(Br)cc1 (stereo not drawn)	x	0	x	u	23µM*	x
O=[N+]([O-])c1ccc(N2CCN(Cc3ccccc3)CC2)s1	-6%	-4	27	u	u	6%
COc1cc2c(cc1O)CCN[C@@]21CS[C@H]2c3c(OC(C)=O)c(C)c4c(c3C(COC1=O)N1C2C2c3c(cc(C)c(OC)c3O)CC([C@@H]1O)N2C)OCO4 (stereo partly drawn)	0.14µM*	x	x	x	x	0.45µM*
C=CCCCCCCCCc1nc(=S)[nH][nH]1	13µM*	-1	22	u	u	-3%
Cc1ccc(C(=O)c2ccc(Oc3ccc(C)c(C)c3)cc2)cc1	x	1	x	x	x	x
O=C(O)CNS(=O)(=O)c1c(F)cc(F)cc1Br	x	-1	x	x	x	x
CN(C)CCN(C(=O)c1cccc2ccccc12)c1nc2cc3c(cc2s1)OCO3	-17%	1	-91*	u	u	-4%
Cc1ccc(-c2csc(NC(=O)c3ccc(-c4ccccc4)cc3)n2)o1	u	-17	-23	u	16µM*	u
SMILES	RORg inh	LDHA inh	IL1B secr inh	TDP1 cell noCPT	TDP1 cell CPT	VP16 counter
O=C(C[N+]1(CC#Cc2ccccc2)CCCCC1)c1ccc(Cl)cc1	9%	3	-57*	3.7µM*	12µM*	11%
CCN(CC)C(=O)c1ccc2oc(CN3CCN(C(=O)Nc4cccc(F)c4)CC3)nc2c1	x	-2	x	x	x	x
CCN1C(=O)[C@H]2[C@@H](c3ccc(C)cc3)N3C(=O)N(c4ccc(C(F)(F)F)cc4)C(=O)[C@@]3(CC(C)C)[C@H]2C1=O	u	-2	2	16µM*	u	-1%
CC(NC(=O)CCc1nnc(-c2ccc(-c3ccccc3)cc2)o1)c1nccs1 (stereo not drawn)	-27%	-5	-15	21µM*	26µM*	-26%
COC(=O)Cn1c(=NC(=O)CCS(=O)(=O)c2ccccc2)sc2c(OC)ccc(OC)c21	-17%	-2	-1	u	21µM*	-1%
Cc1ccc(OCc2nc(-c3cc(C)nc4ccccc34)no2)c(C)c1	x	3	x	x	x	x
O=C(N/N=C1\CCc2ccccc21)c1ccccc1O	u	13	i	23µM*	-24%	u
CN(C)N=Nc1nc2c(c(=O)n(C)c(=O)n2C)n1CC1CO1 (stereo not drawn)	15%	-3	13	15µM*	3.7µM*	-21%
CCOC(=O)c1sc2nc(CC(=O)OC)nc(Nc3ccc(Cl)cc3)c2c1C	x	1	x	x	x	x
Cn1c(SCc2csc(-c3ccccn3)n2)nnc1C1CC1	x	8	x	x	x	x
COc1ccc(C(=O)Nc2ccc(N3CCN(C(=O)c4ccccc4)CC3)cc2)cc1[N+](=O)[O-]	18%	-12	u	u	15µM*	-10%
CCOC(=O)N1CCN(c2ncc(C(F)(F)F)cc2Cl)CC1	10%	-5	0	u	u	-5%
COc1ccc2nc(NC(=O)c3cc(=O)c4ccc(C)c(C)c4o3)sc2c1	x	-4	x	x	x	x
Cn1nc(C(C)(C)C)cc1NC(=O)C1(C)CCN1C(=O)c1ccccc1CCc1ccccc1 (stereo not drawn)	x	1	-5	u	18µM*	x
COc1ccc(Nc2nc(N)nc(CN3CCC(C)CC3)n2)cc1	-20%	-7	-17	-6%	1%	1%[10 µM]
CC(C)CCNc1nc(Nc2ccccc2)c2cnn(C)c2n1	x	5	x	23µM*	23µM*	x
O=C(c1cc2cc(Br)ccc2oc1=O)N1CCc2ccccc2C1	x	-2	x	x	x	x
O=C(NCCN1CCN(C(=O)c2cc(Cl)cc(Cl)c2)CC1)c1cc(Cl)cc(Cl)c1	x	0	x	x	x	x
CSc1ccc(CC2C(=O)Nc3ccccc32)cc1 (stereo not drawn)	x	-2	x	21µM*	u	x
COc1ccc2c(c1)C(=O)N(c1ccc(C)cc1C)C(=O)C2(C)C	13%	6	-11	u	-20%	3%
